Drawing on PubChem BioAssay AID1209 (Sanford-Burnham Center for Chemical Genomics, 2008), this text covers inhibition for 99 compounds.

The structures appear in SMILES notation. The campaign covered roughly 190,000 compounds. About 810 (0.43%) were called active. Rule as the data show it: active = inhibition above about 50%; inactive = the rest. For the sample, actives were picked, then their nearest neighbours and some compounds at random.

Sequence of Mannose-6-phosphate isomerase (Homo sapiens) (P34949 whole entry, looked up): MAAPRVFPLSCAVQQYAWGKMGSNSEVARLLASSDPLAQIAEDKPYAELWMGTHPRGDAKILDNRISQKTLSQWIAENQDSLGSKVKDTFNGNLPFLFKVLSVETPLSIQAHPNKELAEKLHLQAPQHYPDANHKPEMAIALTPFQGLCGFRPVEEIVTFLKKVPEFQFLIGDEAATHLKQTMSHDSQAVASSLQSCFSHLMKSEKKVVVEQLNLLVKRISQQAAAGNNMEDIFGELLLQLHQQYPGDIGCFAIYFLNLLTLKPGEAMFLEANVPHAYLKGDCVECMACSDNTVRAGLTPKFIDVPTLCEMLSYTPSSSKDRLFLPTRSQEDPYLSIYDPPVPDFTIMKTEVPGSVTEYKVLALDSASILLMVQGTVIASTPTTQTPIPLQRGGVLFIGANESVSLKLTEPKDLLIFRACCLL

This assay has as its target Mannose-6-phosphate isomerase (Homo sapiens) (UniProt P34949). The experiment in a line: inhibitors of human PMI, primary screen, biochemical, fluorescence intensity, coupled assay (AID 1209).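 Also: plate controls were DMSO vehicle for no effect and wells lacking substrate for full effect.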 As to conditions: purified PMI enzyme, at 20 µM, active compounds read high.
In general, inhibition refers to the relative decrease from the control value, in per cent. As for `CCOC(=O)N(c1ccccc1)P1(=S)OCC(C)O1` (centres undefined), the inhibition was -1.5% (inactive).

`CN(C)c1ccc([P+](=O)c2ccc(N(C)C)cc2)cc1`: the inhibition is 10.8% (inactive). As for `O=C1CC(=O)N(c2cccc(Cl)c2)C(=O)N1`, the inhibition was 0.2% (inactive). As to `CN(C)C(=O)Oc1c(Cl)cc(Cl)c2cccnc12`, the inhibition is 8.2% (inactive). The same measure for `COc1ccc(N/N=C/c2c(O)n(-c3cccc(C)c3)c(=O)[nH]c2=O)cc1`: -72.8% (inactive); for `Cc1ccc(NP(=O)(c2ccccc2)c2nc3ccccc3s2)cc1` (centres undefined): 80.5% (active); for `CC(=O)N(C1=NCCCS1)c1ccccc1Cl`: -4.6% (inactive). Turning to `COc1cccc(N2CCN(Cc3cccc(Cl)c3)CC2)c1`, the inhibition was 9.6% (inactive). In the case of `CCOCCCNC(=O)CN1C2CCC1CC(O)(c1ccc(OC)cc1)C2` (centres undefined), the inhibition was 15% (inactive). As to `Cn1c(O)c(C=NC2CCCCCC2)c(=O)[nH]c1=S`, the inhibition was 6.6% (inactive). As to `O=C(C1CCCO1)N1CCC2(CC1)OCCO2` (centres undefined), the inhibition was 5.3% (inactive).

Consider `CCCCCCn1c(N)c(C(=O)NCCN2CCOCC2)c2nc3ccccc3nc21`, for which the inhibition is 28.6% (inactive).

With `CCCCn1c(N)c(C(=O)NCc2cccs2)c2nc3ccccc3nc21`, the inhibition is 59.9% (active). For the compound `O=c1c(/C=N/N2CCOCC2)c(O)n(-c2ccccc2)c(=S)n1-c1ccccc1`, the inhibition is 4.6% (inactive). The same measure for `CC12CCC3C(CCC4C/C(=N/O)CCC43C)C1CCC2O` (centres undefined): 2.7% (inactive); for `O=C(Cc1ccccc1)OCCNC(=O)c1cccnc1`: -4% (inactive); for `CCCCC(=O)N/N=C/c1c(O)n(C2CC2)c(=S)[nH]c1=O`: 20.6% (inactive).

On to `CCCCNC(=O)c1c(N)n(CCCOC)c2nc3ccccc3nc12`, for which the inhibition was 41.1% (inactive). For `O=C1C2CCN(CC2)C1Cc1ccccc1O` (centres undefined), the inhibition was -6.7% (inactive).

Turning to `Oc1ccc(/C=N/NP(=S)(c2ccccc2)c2ccccc2)c(O)c1O`, the inhibition is 62.4% (active). The same measure for `O=C(O)CCn1cc(C=C2C(=O)NC(=O)NC2=O)c(-c2ccc(Br)cc2)n1`: 5.8% (inactive); for `COc1ccc2[nH]c(C)c(CCN3CCC(=O)C(C)C3C)c2c1` (centres undefined): 13.4% (inactive); for `CN1CCc2nc(N)c(C#N)c(-c3ccccc3)c2C1`: 2.3% (inactive).

Take `CN(C)CCCN=Cc1c(O)n(CCc2ccccc2)c(=O)[nH]c1=O`: the inhibition is -1.1% (inactive). The same measure for `O=c1c2ccccc2nc(-c2cccs2)n1-c1ccccc1`: -8.6% (inactive). The result for `Cc1cc(C=C2C(=O)N(C)C(=S)N(C)C2=O)c(C)n1C1CCCCC1` reads -12.8% (inactive); that for `CCCCn1c(N)c(C(=O)NCCN2CCOCC2)c2nc3ccccc3nc21`, 17.1% (inactive).

With `O=c1[nH]c(=S)n(C2CC2)c(O)c1/C=N/Nc1ccccc1`, the inhibition was -61.8% (inactive). Take `CCn1nc(/C=C/c2ccccc2)nc2c(=O)n(C)c(=O)nc1-2`: the inhibition was 39.7% (inactive). The result for `Cc1cccc2c1=NC(=O)/C(=C/c1c(O)[nH]c(=O)[nH]c1=O)C=2` reads -7.2% (inactive); that for `COc1cccc(N2C(=O)NC(=O)C3(Cc4cc(C)ccc4N(C)C3)C2=O)c1` (centres undefined), -37% (inactive); that for `N#CCCn1cc(C=C2C(=O)NC(=O)NC2=O)c(-c2ccccc2)n1`, -7.4% (inactive). The same measure for `Cc1cc(C=C2C(=O)N(C)C(=S)N(C)C2=O)c(C)n1C1CCCC1`: 6% (inactive); for `O=C(O)CCn1cc(C=C2C(=O)NC(=S)NC2=O)c(-c2ccccc2)n1`: 55.5% (active). The result for `O=C(O)CCn1cc(C=C2C(=O)NC(=O)NC2=O)c(-c2cc3ccccc3oc2=O)n1` reads -3.7% (inactive); that for `CC1C(c2cccs2)=[N+]([O-])C(C)(C(=O)c2cccs2)N1O` (centres undefined), -1.9% (inactive); that for `Cn1ccnc1P(=S)(c1nccn1C)c1nccn1C`, -5% (inactive). For the compound `COC(=O)N(c1ccc(OC)cc1)P1(=S)OCCC(C)O1` (centres undefined), the inhibition was 62.3% (active). The result for `CCOP(=O)(C#CC(C)(C)C)C(C)(O)c1ccccc1` (centres undefined) reads 3.1% (inactive).

Regarding `Cc1nc2cc(C(F)(F)F)ccc2n1C1CCN(Cc2nnnn2Cc2cccs2)CC1`, the inhibition was 9.2% (inactive). Consider `CCc1ccc(CN2CCN(Cc3ccc(SC)cc3)CC2)cc1`, for which the inhibition was -14.5% (inactive).

Regarding `CCn1c(=O)n(CC)c2cc([N+](=O)[O-])c(N3CCNCC3)cc21`, the inhibition was 0.8% (inactive).

Take `CC1=CC(=O)NP(=O)(Oc2ccc3ccccc3c2)N1` (centres undefined): the inhibition was 78.5% (active). Consider `Cc1ccccc1N1C(=O)NC(=O)/C(=C\c2ccc3c(c2)CCCN3Cc2ccccc2)C1=O`, for which the inhibition was -9% (inactive). Consider `COc1ccc(CC2c3cc(OC)c(OC)cc3CCN2C)cc1O` (centres undefined), for which the inhibition is -2.1% (inactive). Regarding `O=C1NC(=O)C(CCc2ccncc2)(CCc2ccncc2)C(=O)N1CCc1ccc(F)cc1`, the inhibition is -4.4% (inactive).

As to `Cn1c(O)c(C(=O)c2ccccc2)c(=O)n(C)c1=O`, the inhibition was -12.2% (inactive). In the case of `CCOC(=O)C1(CCc2ccccc2)CCN(Cc2cccc3cnccc23)CC1`, the inhibition was 24.8% (inactive). The result for `COc1ccc(P2(=O)Nc3ccccc3N2)cc1` reads 16.8% (inactive); that for `CN1CCN(c2c(N)c(=O)oc3ccccc23)CC1`, 0.6% (inactive). For `Cc1ccccc1C(=O)NC(Oc1ccccc1)C(Cl)(Cl)Cl` (centres undefined), the inhibition is 6.5% (inactive). Consider `COCCOC(=O)c1c(N)n(Cc2ccccc2)c2nc3ccccc3nc12`, for which the inhibition is 14.3% (inactive). The result for `C[C@]12CC[C@@H]3c4ccc(O)c(O)c4CC[C@H]3[C@@H]1CC[C@@H]2O` reads 75.9% (active). The same measure for `c1ccc(CCn2nnnc2CN2CCC(n3nnc4ccccc43)CC2)cc1`: -11.1% (inactive). The same measure for `CC(C)(C)c1ccc(S(=O)(=O)N2CC3CC(C2)c2cccc(=O)n2C3)cc1` (centres undefined): -3.5% (inactive). Turning to `Cc1c(C=O)c2ccccc2n1Cc1cccc(F)c1`, the inhibition was -20.1% (inactive). The result for `CCOC(=O)c1c(N)n(CCCOC(=O)c2ccco2)c2nc3ccccc3nc12` reads 6% (inactive); that for `COCCCn1c(N)c(C(=O)NCCC(C)C)c2nc3ccccc3nc21`, 37.9% (inactive); that for `Cc1ccc2c(c1)=C/C(=C\c1c(O)[nH]c(=O)[nH]c1=O)C(=O)N=2`, 65% (active). Turning to `CCc1ccc(N2C(=O)NC(=O)C(CCc3ccncc3)(CCc3ccncc3)C2=O)cc1`, the inhibition is 4.9% (inactive).

As for `COC(=O)c1ccccc1N=Cc1c(O)[nH]c(=S)[nH]c1=O`, the inhibition is -42.9% (inactive).

With `COc1ccc(C(CC(=O)N2CCC3(CC2)OCCO3)NS(=O)(=O)c2ccc(OC)cc2)cc1` (centres undefined), the inhibition was 4.9% (inactive). The same measure for `CCCCCCOc1ccc(CN2CCN(CCO)CC2)cc1`: -11.3% (inactive). The result for `Oc1ccccc1/C=N/NP(=S)(c1ccccc1)c1ccccc1` reads 6.9% (inactive); that for `Oc1ccc(/C=N/NP(=S)(c2ccccc2)c2ccccc2)cc1`, 14.9% (inactive); that for `COC(=O)N(c1ccccc1)P1(=S)OCCO1`, 24.3% (inactive). The same measure for `Oc1ccc(CC2CC3CCN2CC3)cc1O` (centres undefined): 52.7% (active); for `COc1ccc(C2=NCC(=O)N(CC(=O)NCc3ccco3)c3sc4c(c32)CCCC4)cc1`: 4.5% (inactive).

For `CCn1nc(-c2ccccc2)nc2c(=O)n(C)c(=O)nc1-2`, the inhibition was -4.4% (inactive). Turning to `CCn1nc(-c2cccs2)nc2c(=O)n(C)c(=O)nc1-2`, the inhibition was 6.3% (inactive). The same measure for `Cc1ccsc1C(=O)C1CCCN(Cc2cnn(C)c2)C1` (centres undefined): 9.3% (inactive); for `CC(=O)Nc1ccccc1OC(=O)N(C)C`: 7.3% (inactive). Consider `CCOC(=O)C1C(=O)N(C)C2(C)CC1c1cc(OC)ccc1O2` (centres undefined), for which the inhibition was -7% (inactive). In the case of `CN(C)c1cccc2c(C#N)ccc(N(C)C)c12`, the inhibition was 82% (active). Take `O=c1[nH]c(=O)n(-c2cccc(Cl)c2)c(O)c1C=NCCCN1CCOCC1`: the inhibition was 4.5% (inactive). With `Cc1cc(=O)[nH]c(SCc2nc3ccccc3c(=O)n2-c2ccccc2C)n1`, the inhibition is 0.9% (inactive).

Consider `CC(C)CCn1c(N)c(C(=O)NCc2cccs2)c2nc3ccccc3nc21`, for which the inhibition is 24.5% (inactive).

Consider `CCN1C(=O)C(=Cc2cc(C)n(C3CC3)c2C)C(=O)N(CC)C1=S`, for which the inhibition was 63.8% (active). For the compound `CC12CCC(=O)C=C1CCC1C2CCC2(C)C(O)CCC12` (centres undefined), the inhibition was -6.1% (inactive). The same measure for `O=C1c2ccccc2C(=O)N1Cc1nc2ccccc2c(=O)n1-c1ccccn1`: -3% (inactive). The result for `O=C(N/N=C/c1c(O)n(C2CC2)c(=S)[nH]c1=O)c1ccccc1O` reads 60.8% (active).

As to `Cn1ncnc2c(=O)n(C)c(=O)nc1-2`, the inhibition is 74.8% (active). As for `O=C(O)CCn1cc(C=C2C(=O)NC(=S)NC2=O)c(-c2cccc(Cl)c2)n1`, the inhibition was 64.1% (active). The same measure for `Cc1nc2c(=O)n(C)c(=O)nc-2n(C)n1`: 73.6% (active); for `Cc1ccc2c(c1)=C/C(=C\c1c(O)[nH]c(=S)[nH]c1=O)C(=O)N=2`: 21.3% (inactive). The result for `COc1cccc(NP(=O)(Oc2ccc(Cl)cc2)Oc2ccc(Cl)cc2)c1` reads 18.7% (inactive). `CCc1c(C)nc(N)nc1N1N=C1SCC(N)=O`: the inhibition was -3% (inactive). The same measure for `O=C(O)CCn1cc(C=C2C(=O)NC(=S)NC2=O)c(-c2cc3ccccc3oc2=O)n1`: -33.9% (inactive); for `C=C1N2CCC(CC2)C1(O)c1ccc(C)c(C)c1` (centres undefined): -10.2% (inactive). Consider `CCCCn1c(NC(=O)c2ccco2)c(C(=O)OCC)c2nc3ccccc3nc21`, for which the inhibition was 55.8% (active). In the case of `CCCCCn1c(N)c(C(=O)NCc2cccs2)c2nc3ccccc3nc21`, the inhibition was 51.9% (active). Consider `CCCCc1nc(N2CCNCC2)c(C#N)c2c1CSC(C)(C)C2`, for which the inhibition was 3.9% (inactive). For `CC1CC(OP(O)(=S)c2ccc(N(C)C)cc2NC(=O)c2cccs2)CC(C)(C)C1` (centres undefined), the inhibition was 59.7% (active). The same measure for `CCCCCn1c(N)c(C(=O)NCCN2CCOCC2)c2nc3ccccc3nc21`: 25.4% (inactive); for `O=C(C1CC(c2ccc(F)cc2)=NO1)N1CCC2(CC1)OCCO2` (centres undefined): -5.3% (inactive). For `CCCCn1c(NC(=O)c2ccc(Br)o2)c(C(=O)OCC)c2nc3ccccc3nc21`, the inhibition is 22.2% (inactive). `COCCNP(=O)(c1ccccc1)c1nc2ccccc2s1` (centres undefined): the inhibition was 1.6% (inactive). The same measure for `O=P(c1ccccc1)(c1nc2ccccc2s1)N1CCOCC1` (centres undefined): -5.8% (inactive). Turning to `CCC(C)NC(=O)c1c(N)n(CCCOC)c2nc3ccccc3nc12` (centres undefined), the inhibition is 56% (active).
